# Values joined by “and” are separate entries in the source; they are usually repeats but may differ in a detail not shown here. Equal entries are not always repeated. Entries with a potency or affinity are not part of this list.
# Key:
# Klebsiella pneumoniae = settings: Concentration 32 ug.mL-1, ASSAY_TEST Inhibition of Bacterial Growth, detection method Absorption (OD600), MEDIA CAMHB, plate type 384well, NBS, CORNING #3640, time 18 hr
# Candida albicans = settings: 32 ug/mL
# Cryptococcus neoformans = settings: Concentration 32 ug.mL-1, ASSAY_TEST Inhibition of Fungal Growth, detection method Resazurin, Absorption (OD600-OD570), plate type 384well, NBS, CORNING #3640
SMILES,Inhibition (Klebsiella pneumoniae; 32 ug/mL),Inhibition (Candida albicans),Inhibition (Cryptococcus neoformans; 32 ug/mL),Inhibition (Klebsiella pneumoniae),Inhibition (Cryptococcus neoformans)
Cc1ccc(C(=O)NC(Cc2cc(F)c(F)cc2F)C(=O)O)cc1 (configuration not stated),7.96% and 13.51%,4.99% and 4.52%,-10.86% and -7.35%,–,–
[C-]#[N+]c1ccc(C(=O)NC(CC)C(=O)NCCC)cc1 (configuration not stated),–,-0.99%,–,12.56%,-4.7%
Cc1ccc(C(=O)NC(Cc2ccc(F)cc2)C(=O)O)cc1 (configuration not stated),-11.12% and 7.59%,–,-14.35% and -11.02%,–,–
[C-]#[N+]c1ccc(C(=O)NC(Cc2ccc(C(F)(F)F)cc2)C(=O)NCCC)cc1 (configuration not stated),–,5.79%,–,13.54%,-3.04%
NC(=O)[C@@H]1CCCN1C(=O)c1ccccn1,13.57% and 8.38%,8.62% and 7.92%,-5.72% and -3.53%,–,–
CCCNC(=O)C(Cc1ccccc1C)NC(=O)c1ccc(C(F)(F)F)cc1 (configuration not stated),–,0.78%,–,12.54%,-3.03%
[C-]#[N+]c1ccc(C(=O)NC(Cc2ccccc2F)C(=O)NCCC)cc1 (configuration not stated),–,1.53%,–,8.88%,-7.85%
CC(C)C[C@H](NC(=O)c1ccc(Cl)cc1Cl)C(N)=O,14.05% and -7.39%,4.49% and 5.39%,-13.33% and -10.52%,–,–
COc1cc(C(=O)N[C@@H](CC(C)C)C(=O)O)ccc1O,1.29% and 3.72%,4.13% and 6.65%,-7.3% and -10.82%,–,–
NC(Cc1ccc(F)cc1)C(=O)O.O=C(O)C(F)(F)F (configuration not stated),1.77% and -4.38%,1.28% and -0.06%,6.08% and -8.37%,–,–
NC(Cc1cccc(F)c1)C(=O)O.O=C(O)C(F)(F)F (configuration not stated),0.53% and 0.81%,1.58% and 1.27%,-7.68% and -3.4%,–,–
